Here are results for 96 molecules from PubChem BioAssay AID2314 (National Center for Advancing Translational Sciences (NCATS), 2010).

SMILES strings stand for the structures. Among all 300,000 compounds or so, about 37,000 (12%) were called active. Rule as the data show it: active = max response mostly above about 13% (no sharp cut-off); inactive = mostly below about 14%. The sample as a whole holds a higher share of actives than the screen did.

This experiment can be described thus: Cycloheximide Counterscreen for Small Molecule Inhibitors of Shiga Toxin. Also: read at 38.3 µM for the half of the compounds with a filed dose; 0% is about no effect. The conditions noted are these: cell reporter, cycloheximide protein synthesis inhibition counterscreen; stronger effect = higher value.
With `CC(C(=O)NCCc1ccc(S(N)(=O)=O)cc1)N1C(=O)CC(C)(C)Sc2ccccc21` (stereo unspecified), the max response is -1.15% (inactive). Take `Cc1ccc(C(=O)NC(=S)Nc2ccc3[nH]c(=O)[nH]c3c2)cc1C`: the max response was 2.1% (inactive).

With `COc1ccc(CCNC(=O)CSc2nc(-c3ccc(OC)c(OC)c3)ccc2C#N)cc1`, the max response is -0.296% (inactive). With `Cc1ccc(N=Cc2c(O)cc(C)oc2=O)c(C)c1`, the max response is -0.907% (inactive).

`COc1cc(OC)cc(C(=O)NCCCn2ccnc2)c1`: the max response is -2.01% (inactive).

Consider `COc1ccc(CCN2CC(C(=O)NCCN3CCNC3=O)CCC2=O)cc1` (stereo unspecified), for which the max response was 7.2% (inactive). In the case of `CCCn1c(=O)c(C(=O)Nc2cc(C)ccn2)c(O)c2ccccc21`, the max response is 9.34% (active). For `COc1ccc(C(CNC(=O)c2cc3c(s2)CCCC3)N2CCOCC2)cc1` (stereo unspecified) the value was 5.2% (inactive); for `OC(c1ccccc1)C(CN1CCOCC1)c1ccccc1` (stereo unspecified), 6.46% (inactive); for `Cc1ccc2c(c1)c1ncn(Cc3ccc(F)cc3)c(=O)c1n2C`, -2.24% (inactive). Regarding `Cc1ccnc(NS(=O)(=O)c2ccc(NC(=O)c3oc4ccc(F)cc4c3C)cc2)n1`, the max response was -2.51% (inactive). With `O=C(CCn1nnc2ccccc21)OCC(=O)c1ccc([N+](=O)[O-])cc1`, the max response is -6.28% (inactive).

In the case of `Cc1cccc(NC(=O)c2cc([N+](=O)[O-])ccc2N2CCN(C)CC2)c1`, the max response is -4.47% (inactive). For the molecule `COc1ccc(OC)c(NC(=O)CN(Cc2ccc(Cl)cc2)S(C)(=O)=O)c1`, the max response is -2.07% (inactive). For `CCOC(=O)/C(C#N)=C\c1c(C)cc(C)c(COC(C)=O)c1C`, the max response is 0.938% (inactive). As for `CS(=O)(=O)Nc1ccccc1N=C(c1ccccc1)c1ccccc1`, the max response is -4.16% (inactive). Next, `CCCn1nnnc1NC(=O)COc1ccc(Cl)cc1C`: 14.6% (inactive); `O=C1N/C(=C/c2cccs2)C(=O)N1Cc1ccc(F)cc1`: -5.73% (inactive). For `COc1cccc(CC2(CO)CCCN(Cc3nc(-c4cccs4)oc3C)C2)c1` (stereo unspecified) the value was 1.79% (inactive); for `NC(=O)CCC(NS(=O)(=O)c1ccc(Cl)cc1)C(=O)NCc1ccccc1Cl` (stereo unspecified), -1.61% (inactive). Consider `CN(C)/C=C(/C(=O)c1ccc(Cl)cc1)S(=O)(=O)c1ccccc1`, for which the max response was 50.5% (active). For `CC(Sc1nnc2c(n1)C1CCC2(C)C1(C)C)C(=O)Nc1ccccc1` (stereo unspecified) the value was -1.8% (inactive); for `COc1ccc(CCNc2nc3ccc(C)cc3n3cnnc23)cc1OC`, -4.65% (inactive). With `NNC(=O)c1cccc(COCC(F)(F)C(F)F)c1`, the max response is 9.81% (inactive). For `S=C(NCCC1=CCCCC1)Nc1ccccc1`, the max response is 39.2% (active). As for `O=C(Nc1ccc(Cl)cc1)OCc1cc(-c2ccccc2)on1`, the max response was 22.5% (active). `CSc1ncccc1C(=O)Nc1ccc(C)cn1`: the max response was 9.66% (active). For `C[C@H](NC(=O)C1CCN(S(=O)(=O)c2ccccc2)CC1)C(=O)NCc1ccccc1`, the max response was -2.6% (inactive).

As for `[2H]C(CCOS(N)(=O)=O)c1ccccc1` (stereo unspecified), the max response is -0.0595% (inactive).

On to `C/C(=N\Nc1nncc2ccccc12)c1ccc(Cl)c([N+](=O)[O-])c1`, for which the max response is 17.3% (active). As for `O=C(/C=C/c1ccco1)Nc1cccc(-c2nc3ccccc3[nH]2)c1`, the max response is 51.8% (active). With `CN(CCc1ccccn1)C1CCCN(S(=O)(=O)c2ccccc2Cl)C1` (stereo unspecified), the max response is -3.81% (inactive). Next, `CN(Cc1ccccc1)C(=O)CSc1nc2ccccc2[nH]1`: 39.7% (active). Next, `Cc1nn(CCOc2ccccc2)c(=O)n1-c1ccccc1F`: 49.6% (active).

`CCc1cc(=O)oc2cc(C)cc(OCC(=O)N3CCC[C@@H]3C(=O)O)c12`: the max response is -2.38% (inactive). As to `Cc1ccc(-c2nc3ccccc3[nH]2)cc1NC(=O)c1sc2ccccc2c1Cl`, the max response is -0.874% (inactive). Regarding `Cc1nc2cc(C(F)(F)F)ccc2n1CCNc1nc(-c2cc(Cl)c(N)c(Cl)c2)cs1`, the max response was -1.25% (inactive). Regarding `COc1cc2nc(CN(C)Cc3ccc(F)cc3)[nH]c(=O)c2cc1OC`, the max response is -2.34% (inactive). Take `COc1ccc(/C=C2\CCCC3C2=NN(C(=O)c2scnc2C)C3c2ccc(OC)cc2)cc1` (stereo unspecified): the max response is 11.8% (inactive). In the case of `Nc1nnnn1CC(=O)N/N=C/c1ccc(-c2cccc(Cl)c2)o1`, the max response is 12.6% (inactive). Consider `COc1cccc(-c2cc(C(=O)N3CCN(c4ccccc4OC)CC3)no2)c1`, for which the max response is 7.23% (inactive).

On to `CCC/C(=N\O)c1c[nH]c2ccccc12`, for which the max response was 13.5% (inactive).

Consider `COCCOC1CCN(C(=O)c2ccc(OC)c(OC3CCN(C(C)C)CC3)c2)CC1`, for which the max response is -2.04% (inactive). Take `Cc1cccc(C2=N/C(=C/c3cccs3)C(=O)O2)c1`: the max response was 29.6% (active). Consider `CCc1nnc(NC(=O)CSCc2cc(=O)n3cc(C)sc3n2)s1`, for which the max response was 1.44% (inactive). With `CC(C)CC[n+]1ccn(C2=C([O-])c3ccccc3C(=O)/C2=N\S(=O)(=O)c2ccccc2)c1`, the max response was -1.98% (inactive).

With `Cc1ccccc1NC(=S)NNC(=O)c1cccc(Br)c1`, the max response is 17.3% (active). For the molecule `OC(COc1ccc(CN2CCSCC2)cc1)CN1CCCCC1` (stereo unspecified), the max response is 0.684% (inactive). With `COc1cccc(NC(=O)C(Sc2nc3ccccc3c(=O)n2CC(C)C)c2ccccc2)c1` (stereo unspecified), the max response was 0.135% (inactive). For `CN(C(=O)CN1C(=O)CCSc2ccc(S(=O)(=O)N3CCCC3)cc21)c1ccccc1` the value was 1.23% (inactive); for `COc1cccc(CNC(=O)CN(C)S(=O)(=O)c2ccc3c(c2)c(=O)n(C)c(=O)n3C)c1`, -2.54% (inactive); for `CCCCN=C1C([N+](=O)[O-])=CC=C2C1=NC1(CCCCC1)N2O`, 4.25% (inactive). Consider `O=C(Nc1ccccc1N1CCCCC1)c1ccc2nccnc2c1`, for which the max response is -1.32% (inactive). Regarding `CCOC(=O)c1cc2ccccc2n1CC(=O)c1ccccc1`, the max response is 1.26% (inactive).

On to `O=C(COc1cc(Cl)c(Cl)cc1Cl)NC(=O)NC1CCCC1`, for which the max response is -3.88% (inactive).

As to `Cc1ccc(S(=O)(=O)N2CC(C)N(S(C)(=O)=O)C2)cc1` (stereo unspecified), the max response was -4.88% (inactive). For `Cc1ccccc1C1=NC(C(F)(F)F)(C(F)(F)F)c2c(n(-c3ccc(F)cc3)c(=O)[nH]c2=O)N1` the value was -1.61% (inactive); for `O=C(/C=C/c1ccccc1)N/C(=C/c1ccccc1)C(=O)Nc1ccccc1O`, 8.16% (inactive); for `CCOc1cc(/C=C2\SC(N3CCCC(C)C3)=NC2=O)ccc1O` (stereo unspecified), 36.5% (active). For `CCOc1cc(/C=N/NC(=O)CN2CCCCC2)ccc1O` the value was -1.36% (inactive). For the molecule `CN(C)CCCNC(=S)N1CCC(c2nc3ccccc3[nH]2)CC1`, the max response was -2.52% (inactive).

As for `COc1ccc(NC(=O)c2ccc(C#CC(C)(C)O)cc2)cc1`, the max response was 29.4% (active). As to `Cc1nccn1CC(=O)N/N=C/c1ccc(O)c(O)c1`, the max response was -1.27% (inactive).

In the case of `CCN(C(=O)COC(=O)/C=C/c1nc2ccccc2s1)C1CCS(=O)(=O)C1` (stereo unspecified), the max response is -3.69% (inactive).

`O=C(Nc1ccccc1Cl)Nn1cnnc1`: the max response was 6.34% (inactive). Turning to `O=C(NC1CCCC1)C(NS(=O)(=O)c1ccc(Br)s1)c1ccccc1` (stereo unspecified), the max response was 7.24% (inactive). In the case of `O=C(/C=C/c1ccc(Cl)cc1)Nc1ccc(Br)cn1`, the max response was 14.3% (inactive). Regarding `COc1cc(CNCc2ccc(OC)c3ccccc23)cc(OC)c1OC`, the max response is -1.1% (inactive). In the case of `O=C(Cn1cnc2c(cnn2-c2ccccc2)c1=O)NCc1ccccc1`, the max response is 20.7% (active). For `O=C(Nc1ccccc1)Nc1ccccc1C(=O)NCc1ccco1` the value was 12.3% (active); for `CC(=O)Nc1ccc(Nc2c3ccccc3nc3ccccc23)cc1`, -9.79% (inactive); for `CCOc1ccc(C2C3=C(CCCC3=O)N(CC(=O)O)C3=C2C(=O)CCC3)cc1`, -3.14% (inactive). Turning to `COc1ccc(/C=C2/S/C(=N/N=C3\CC4CCC3(C)C4(C)C)NC2=O)cc1` (stereo unspecified), the max response is 8.52% (inactive). Regarding `CCN(CC)CCCNC(=O)c1cn(C)c2ccc(S(=O)(=O)N(C)C3CCCCC3)cc2c1=O`, the max response was -5.84% (inactive).

Consider `CS(=O)(=O)N(CC(=O)N1CCN(Cc2ccccc2)CC1)c1ccc2c(c1)OCCO2`, for which the max response is -2.95% (inactive). Take `Cc1c(C)c(C)c(S(=O)(=O)NCCc2ccccn2)c(C)c1C`: the max response is -3.58% (inactive). For `CC(C)(C)OC(=O)NC(Cc1ccccc1)C(=O)NC(CSC1CCCCO1)C(=O)NN` (stereo unspecified), the max response is -1.92% (inactive). On to `CC1CC(C)CN(CCC(=O)Nc2ccc3c(c2)CCC3)C1` (stereo unspecified), for which the max response is -6.42% (inactive). Consider `CCOc1cc(CN2CCCC(CO)(Cc3ccc(F)cc3F)C2)ccc1OC` (stereo unspecified), for which the max response is -0.883% (inactive). Regarding `C=CCSC(CC)(CC)C(N)=O`, the max response was -2.64% (inactive). Next, `COC(=O)C1=CN(Cc2ccc(OC)cc2)C=C(C(=O)OC)C1c1ccc(O)c(OC)c1`: -3.7% (inactive). Regarding `C=CCN1CCN(C(=O)CCCc2ccccc2)CC1`, the max response was 1.1% (inactive). For `COC(=O)c1ccc(NC(=O)c2ccccc2NS(=O)(=O)c2ccccc2)cc1`, the max response was 7.47% (inactive). Take `CC(=O)N1C(C)c2ccccc2C(C)(C)CC12CCCCC2` (stereo unspecified): the max response is -1.42% (inactive). For the molecule `O=c1[nH]nc(CSCc2ccccc2Cl)[nH]1`, the max response was -2.59% (inactive). On to `Cn1c(=NC(=O)CSCC(=O)N2CCOCC2)sc2ccccc21`, for which the max response is 11% (inactive). In the case of `CCn1c(/C=C/c2ccc([N+](=O)[O-])o2)nc2ccccc2c1=O`, the max response was -4.66% (inactive). For `O=C(CC1CCCCC1)NCc1ccc(F)cc1` the value was 24.8% (active); for `CC1C(=O)C(C)C(c2ccc(O)cc2)NC1c1ccc(O)cc1` (stereo unspecified), -3.88% (inactive). As to `Cc1ccc(SCCN2C(=O)NC(C)(C)C2=O)cc1`, the max response is -0.406% (inactive). Regarding `S=c1[nH]nc(NCCc2ccccc2)s1`, the max response is -2.47% (inactive). Take `Cc1cccc(OCC(O)Cn2c(N3CCCCC3)nc3c2c(=O)[nH]c(=O)n3C)c1` (stereo unspecified): the max response was 14.8% (inactive). Next, `COc1ccccc1-n1c(C)nc2cc(C(=O)NCc3ccc4c(c3)OCO4)ccc21`: 5.54% (inactive); `COc1ccc(NS(=O)(=O)c2ccc(O)c(C(=O)OCC(=O)NC3CCCCC3)c2)cc1`: 0.885% (inactive); `O=C(Nc1nc(-c2cccnc2)cs1)c1ccccc1F`: 45.8% (active). As to `COCCCNC(=S)NC(=O)c1ccc([N+](=O)[O-])cc1`, the max response is 27.5% (active).
